# Data: PubChem BioAssay
# “And” between values parts separate entries of the source, which are not always exact repeats. Equal values may be shown once. The source made the active and inactive calls.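 Rule for the calls, unless noted: active = compound raises GLP1 secretion from the human gut endocrine cells, with no numeric limit stated; inactive = the rest.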
# Tests used:
# [1] = liver-stage malaria parasite growth inhibition, primary screen, cell-based, HepG2, luciferase luminescence, HepG2 viability (AID 624349; in the data active = parasite load remaining mostly below about 12%, no sharp cut-off; inactive = mostly above about 10%;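 note: 100% = mean of DMSO negative control wells on the same plate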); conditions: P. berghei liver stage in HepG2, luciferase luminescence, concentration not given here; parasite load remaining: stronger effect = lower value; viability: measured here: HepG2 viability without parasites
# [2] = stimulators of nuclear beta-catenin in C2C12, primary screen, imaging, WNT3A-conditioned medium, mouse C2C12, NPC library (AID 1117326; in the data active = nuclear beta-catenin stimulation mostly above about 4.2%, no sharp cut-off; inactive = mostly below about 10%); conditions: stronger effect = higher value
# [3] = stimulators of insulin release from INS-1E, primary screen, cell-based, 5 mM glucose, NPC library (AID 1117329;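 active = compound raises insulin release from rat beta cells at 5 mM glucose, no numeric limit stated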); conditions: rat INS-1E insulin secretion, at 10 µM, stronger effect = higher value
# [4] = growth inhibition of GSK3B-pretreated HCT116 cells – cell-based, CellTiter-Glo, 0.2 to 20 µM (AID 1117336;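 active = compounds lowering colon cancer cell viability after pretreatment blocking the GSK3B kinase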); conditions: HCT116 viability after GSK3B inhibitor, at 20 µM, stronger effect = higher value
# [5] = inhibition of endothelial tube formation, primary screen, imaging, VEGF stimulated, CD31 staining, tube area, NPC library (AID 1117340;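 active = compound that reduces growth-factor-driven endothelial tube area in a mixed cell culture, no cutoff stated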); conditions: VEGF-stimulated ADSC/ECFC co-culture, at 10 µM, stronger effect = higher value
# [6] = glucagon-like peptide 1 release enhancers, primary assay, NCI-H716 cell line, NPC library (AID 1117341); conditions: NCI-H716 cells, at 10 µM, stronger effect = higher value
# [7] = HCT116 colon cancer cell growth inhibition, primary screen, CellTiter-Glo luminescence, NPC library (AID 1117342;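 active = compounds that lower survival of HCT116 colon cancer cells in the luminescence readout, no numeric limit stated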); conditions: at 20 µM (top of the series)
# [8] = CellTiter-Glo luminescent readout of SW480 viability loss, NPC library primary (AID 1117343;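 active = compounds that lower viability of the colon cancer cells in the luminescence readout, with no numeric limit stated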); conditions: CellTiter-Glo luminescence; at 20 µM (top of the series)
# [9] = decreased DLD-1 cellular survival, CellTiter-Glo luminescent readout, NPC compound collection, primary HTS (AID 1117346;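 active = compounds that lower survival of DLD-1 colon cancer cells in the luminescence readout, no cutoff given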); conditions: DLD-1 viability, CellTiter-Glo luminescence; at 20 µM (top of the series)
# [10] = differential killing of epithelial or mesenchymal cells, primary screen, imaging, PC-3E GFP, TEM4-18 mCherry, co-culture (AID 1345086;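 active = compounds killing one labelled cell type while sparing the other, by normalised counts and ratio limits, not self-fluorescent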;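 for all read-outs here: cells exposed to compound for 72 h before imaging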;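 for red/green cell ratio (normalised): normalised mesenchymal count divided by normalised epithelial count so high means epithelial killing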); conditions: imaging cell counts, at 1 µM; for red/green cell ratio (normalised): actives lie on both sides
# [11] = tested on: Aerobactin synthetase IucA (Klebsiella pneumoniae hvKP1); test: Biochemical IucA enzyme inhibition primary screen of the Spectrum library (AID 1346200; call rule not given here;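 note: 100% = wells without compound and 0% = wells lacking enzyme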); conditions: malachite green pyrophosphate, A620, at 8 µM, stronger effect = lower value
# [12] = sensitizers of A549 cells to miR-34 induction, primary screen, imaging, A549 dox-inducible miR-34, nuclei and caspase counts (AID 1347080;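 active = compounds whose cell count with miR-34 switched on is under 0.7 times the count with it off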); conditions: A549 miR-34 inducible, Hoechst nuclei count, 48 h
# [13] = molecular target: NAD(+) hydrolase SARM1 (Homo sapiens) (UniProt Q6SZW1); test: SARM1 TIR NADase inhibitors, cell lysate, NAD-Glo luminescence (AID 1508614;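 active = compound whose remaining NAD level is above about 45 nM, limit read from the data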;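 note: higher remaining NAD means stronger inhibition of SARM1 NADase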); conditions: SAM-TIR HEK293T lysate NADase, at 1 µM, stronger effect = higher value
# Chain of NAD(+) hydrolase SARM1 (Homo sapiens) (Q6SZW1 whole entry, looked up, the tested form may be a part): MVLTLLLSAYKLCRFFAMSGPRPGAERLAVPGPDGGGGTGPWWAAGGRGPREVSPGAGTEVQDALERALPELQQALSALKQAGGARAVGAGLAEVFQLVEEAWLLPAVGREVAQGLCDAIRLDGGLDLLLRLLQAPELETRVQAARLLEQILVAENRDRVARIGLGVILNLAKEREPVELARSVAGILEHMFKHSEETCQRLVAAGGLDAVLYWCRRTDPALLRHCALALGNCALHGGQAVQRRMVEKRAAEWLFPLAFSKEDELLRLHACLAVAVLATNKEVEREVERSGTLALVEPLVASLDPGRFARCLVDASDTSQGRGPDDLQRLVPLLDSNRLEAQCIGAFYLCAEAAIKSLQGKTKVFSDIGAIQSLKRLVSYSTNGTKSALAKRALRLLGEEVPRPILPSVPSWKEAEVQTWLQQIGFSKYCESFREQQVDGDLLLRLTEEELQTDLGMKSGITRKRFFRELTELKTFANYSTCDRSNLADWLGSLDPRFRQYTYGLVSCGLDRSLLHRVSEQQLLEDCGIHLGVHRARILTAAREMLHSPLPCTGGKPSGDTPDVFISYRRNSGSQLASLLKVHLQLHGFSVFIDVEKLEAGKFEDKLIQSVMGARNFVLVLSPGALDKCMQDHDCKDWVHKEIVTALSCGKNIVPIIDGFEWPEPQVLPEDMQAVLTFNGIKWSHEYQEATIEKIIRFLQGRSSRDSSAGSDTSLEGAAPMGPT
# [14] = molecular target: Mitogen-activated protein kinase 7 (Homo sapiens) (UniProt Q13164); test: ERK5 transactivation activators in reporter cells, primary screen, cell-based, HTS (AID 1508626;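 active = luciferase signal above three times the same-plate solvent-only control wells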;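 note: luciferase driven by Gal4-ERK5 fusion binding five Gal4 sites before minimal TATA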); conditions: HeLa Gal4-ERK5 transactivation, 18 h, at 5 µM, stronger effect = higher value
# Chain of Mitogen-activated protein kinase 7 (Homo sapiens) (Q13164 whole entry, looked up, the tested form may be a part): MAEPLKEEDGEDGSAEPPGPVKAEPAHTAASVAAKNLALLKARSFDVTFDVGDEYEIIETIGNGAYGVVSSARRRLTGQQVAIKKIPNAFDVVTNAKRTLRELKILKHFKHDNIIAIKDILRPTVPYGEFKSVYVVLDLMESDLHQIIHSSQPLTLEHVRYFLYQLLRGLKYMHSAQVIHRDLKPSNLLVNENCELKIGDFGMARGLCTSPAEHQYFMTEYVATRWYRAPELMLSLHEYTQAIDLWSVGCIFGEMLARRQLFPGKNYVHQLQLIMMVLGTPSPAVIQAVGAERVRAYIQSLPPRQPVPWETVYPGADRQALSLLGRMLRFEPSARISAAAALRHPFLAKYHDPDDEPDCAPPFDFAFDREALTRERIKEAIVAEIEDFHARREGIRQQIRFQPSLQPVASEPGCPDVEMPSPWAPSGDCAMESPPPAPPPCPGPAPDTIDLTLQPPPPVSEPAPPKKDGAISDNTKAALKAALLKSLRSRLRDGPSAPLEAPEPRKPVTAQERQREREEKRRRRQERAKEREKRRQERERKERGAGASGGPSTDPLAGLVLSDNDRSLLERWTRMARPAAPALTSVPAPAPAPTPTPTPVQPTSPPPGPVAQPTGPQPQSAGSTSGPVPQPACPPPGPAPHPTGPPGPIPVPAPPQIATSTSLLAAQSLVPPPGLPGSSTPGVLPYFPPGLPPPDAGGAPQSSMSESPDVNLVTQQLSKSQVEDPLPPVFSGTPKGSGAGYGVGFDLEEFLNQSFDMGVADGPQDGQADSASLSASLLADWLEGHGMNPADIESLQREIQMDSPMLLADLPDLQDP
# [15] = tested on: Aerobactin synthetase IucA (Klebsiella pneumoniae, hypervirulent); test: IucA enzyme inhibition, biochemical, LOPAC library, absorbance readout (AID 1346212; call rule not given here;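 note: 100% = no compound wells and 0% = no enzyme wells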); conditions: IucA enzyme assay, absorbance (OD) readout; stronger effect = lower value; concentration not given here
# [16] = survival rescue of mitochondrial mutant cells in low glucose, primary screen, MELAS cybrids, Rieske KO mouse fibroblasts, CellTiter-Glo (AID 1508586;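 active = mean z-score across replicates of 1.96 or higher in either the MELAS or the Rieske mutant cell line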;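 note: z relative to plate mean and SD of compound and empty wells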)
# [17] = viability rescue of complex I mutant cybrids, primary screen, cell-based, galactose medium, ATP luminescence (AID 1645843;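 active = z-score of at least 1.8 in each of two replicates, scored against plate mean and spread of sample wells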;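 note: positive z means more ATP and so rescue of galactose-driven cybrid death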); conditions: complex I mutant cybrid cells, 72 h, stronger effect = higher value
# [18] = hESC survival regulators, cell-based (AID 493140; call rule not given here;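 note: cells exposed to compounds for four days before counting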); conditions: human embryonic stem cell survival screen; stronger effect = higher value
# [19] = measured here: epithelial PC-3E GFP cell survival
# [20] = measured here: mesenchymal TEM4-18 mCherry cell survival
# [21] = measured here: relative caspase fold change +Dox/-Dox
# [22] = measured here: total cells with miR-34 induction, stronger effect = lower value
# [23] = measured here: total cells without miR-34 induction
# [24] = MELAS cybrid survival, CellTiter-Glo 48 h, stronger effect = higher value
# [25] = Rieske KO mouse fibroblast survival, CellTiter-Glo 72 h
smiles,measurement,setting,value
CCCC(C)C1(CC)C(=O)N=C(S)NC1=O (stereo not given),parasite load remaining,[1],29.3% (inactive)
same,viability,[1],123%
same,nuclear beta-catenin stimulation,[2]; at 10 µM,0.1% (inactive)
same,nuclear beta-catenin stimulation,"[2]; stimulation, at 2 µM",-0.3%
same,insulin secretion stimulation,[3],-0.2% (inactive)
same,viability decrease,[4],-5.2% (inactive)
same,tube area decrease,[5],-13.6% (inactive)
same,GLP1 secretion stimulation,[6],0.9% (inactive)
same,inhibition of viability,[7],-4.4% (inactive)
same,viability decrease (inhibition),[8],95.4% (active)
same,viability decrease (inhibition),[9],3.85% (inactive)
same,red/green cell ratio (normalised),[10],1.19 (inactive)
same,normalised cell number,[10]; [19],1.01
same,normalised cell number,[10]; [20],1.21
same,activity remaining,[11],91.6% (inactive)
same,fold change,[12]; stronger effect = lower value,0.92 (inactive)
same,fold change,[12]; [21],4.02
same,cell count,[12]; [22],10900
same,cell count,[12]; [23],11900
same,remaining NAD,[13],10 nM (inactive)
same,luciferase signal,[14],60 AU (inactive)
Cc1cccc(C)c1NC(=O)CN1CCCC1=O,nuclear beta-catenin stimulation,[2]; at 10 µM,-1.9% (inactive)
same,nuclear beta-catenin stimulation,"[2]; stimulation, at 2 µM",0.9%
same,insulin secretion stimulation,[3],1.6% (inactive)
same,viability decrease,[4],0.1% (inactive)
same,tube area decrease,[5],-2.5% (inactive)
same,GLP1 secretion stimulation,[6],-2.4% (inactive)
same,inhibition of viability,[7],0.2% (inactive)
same,viability decrease (inhibition),[8],0.5% (inactive)
same,viability decrease (inhibition),[9],-10.5% (inactive)
same,remaining activity,[15],106% (inactive)
same,fold change,[12]; stronger effect = lower value,0.975 (inactive) and 0.928 (inactive)
same,fold change,[12]; [21],1.2 and 0.724
same,cell count,[12]; [22],10700 and 8710
same,cell count,[12]; [23],11000 and 9380
same,z-score,[16]; [24],-0.209 (inactive)
same,z-score,[16]; [25],0.685
same,remaining NAD,[13],10 nM (inactive)
same,z-score,[17],0.43 (inactive)
CC(O)CN1CCN(CC(=O)[O-])CCN(CC(=O)[O-])CCN(CC(=O)[O-])CC1.[Gd+3] (stereo not given),nuclear beta-catenin stimulation,[2]; at 10 µM,-1.8% (inactive)
same,nuclear beta-catenin stimulation,"[2]; stimulation, at 2 µM",-0.7%
same,insulin secretion stimulation,[3],3.6% (inactive)
same,viability decrease,[4],7.8% (inactive)
same,tube area decrease,[5],9.4% (inactive)
same,GLP1 secretion stimulation,[6],-4.3% (inactive)
same,inhibition of viability,[7],0.7% (inactive)
same,viability decrease (inhibition),[8],-1.9% (inactive)
same,viability decrease (inhibition),[9],-6.4% (inactive)
same,red/green cell ratio (normalised),[10],0.9 (inactive)
same,normalised cell number,[10]; [19],1.27
same,normalised cell number,[10]; [20],1.14
same,fold change,[12]; stronger effect = lower value,0.973 (inactive)
same,fold change,[12]; [21],0.913
same,cell count,[12]; [22],8990
same,cell count,[12]; [23],9240
same,remaining NAD,[13],10 nM (inactive)
O=C(NC(=O)c1c(F)cccc1F)Nc1cc(Cl)c(OC(F)(F)C(F)C(F)(F)F)cc1Cl (stereo not given),nuclear beta-catenin stimulation,[2]; at 10 µM,2.8% (inactive)
same,nuclear beta-catenin stimulation,"[2]; stimulation, at 2 µM",1.2%
same,insulin secretion stimulation,[3],3.3% (inactive)
same,viability decrease,[4],3.9% (inactive)
same,tube area decrease,[5],19.4% (inactive)
same,GLP1 secretion stimulation,[6],2.3% (inactive)
same,inhibition of viability,[7],35% (inactive)
same,viability decrease (inhibition),[8],19.8% (inactive)
same,viability decrease (inhibition),[9],16.2% (inactive)
same,activity remaining,[11],94.5% (inactive)
same,fold change,[12]; stronger effect = lower value,1.06 (inactive)
same,fold change,[12]; [21],0.7
same,cell count,[12]; [22],7240
same,cell count,[12]; [23],6820
same,remaining NAD,[13],10 nM (inactive)
NCC1(CC(=O)O)CCCCC1,survival,[18],2.25 (inactive)
same,parasite load remaining,[1],131% (inactive) and 58.8% (inactive)
same,viability,[1],103% and 169%
same,nuclear beta-catenin stimulation,[2]; at 10 µM,1% (inactive)
same,nuclear beta-catenin stimulation,"[2]; stimulation, at 2 µM",2.1%
same,insulin secretion stimulation,[3],-1.1% (inactive)
same,viability decrease,[4],-8.75% (inactive)
same,tube area decrease,[5],20.1% (inactive)
same,GLP1 secretion stimulation,[6],-1.7% (inactive)
same,inhibition of viability,[7],-3.4% (inactive)
same,viability decrease (inhibition),[8],-3.2% (inactive)
same,viability decrease (inhibition),[9],-8.35% (inactive)
same,remaining activity,[15],98.6% (inactive)
same,z-score,[16]; [24],0.467 (inactive) and -0.335 (inactive)
same,z-score,[16]; [25],-0.399 and 0.119
same,remaining NAD,[13],10 nM (inactive)
same,luciferase signal,[14],76 AU (inactive)
same,z-score,[17],0.26 (inactive) and 0.88 (inactive)
COc1ccc(C(=O)c2c(C)n(CCN3CCOCC3)c3ccccc23)cc1,parasite load remaining,[1],50.5% (inactive)
same,viability,[1],159%
same,nuclear beta-catenin stimulation,[2]; at 10 µM,1.2% (inactive)
same,nuclear beta-catenin stimulation,"[2]; stimulation, at 2 µM",0.9%
same,insulin secretion stimulation,[3],-0.5% (inactive)
same,viability decrease,[4],75% (active)
same,tube area decrease,[5],8.1% (inactive)
same,GLP1 secretion stimulation,[6],1.7% (inactive)
same,inhibition of viability,[7],54% (active)
same,viability decrease (inhibition),[8],65% (active)
same,viability decrease (inhibition),[9],39.5% (inactive)
same,fold change,[12]; stronger effect = lower value,0.898 (inactive)
same,fold change,[12]; [21],1.25
same,cell count,[12]; [22],9440
same,cell count,[12]; [23],10500
same,z-score,[16]; [24],0.332 (inactive)
same,z-score,[16]; [25],0.082
same,z-score,[17],0.375 (inactive)
CC(C)(C)OC(=O)c1ncn2c1[C@@H]1CCCN1C(=O)c1c(Br)cccc1-2,nuclear beta-catenin stimulation,[2]; at 10 µM,4% (inactive)
same,nuclear beta-catenin stimulation,"[2]; stimulation, at 2 µM",2.4%
same,insulin secretion stimulation,[3],-0.65% (inactive)
same,viability decrease,[4],13.7% (inactive)
same,tube area decrease,[5],2% (inactive)
same,GLP1 secretion stimulation,[6],-0.4% (inactive)
same,inhibition of viability,[7],26.5% (inactive)
same,viability decrease (inhibition),[8],-7.5% (inactive)
same,viability decrease (inhibition),[9],7.7% (inactive)
same,fold change,"[12]; stronger effect = lower value, cell number ratio, induced over uninduced",0.898 (inactive)
same,fold change,[12]; [21],1.56
same,cell count,[12]; [22],6920
same,cell count,[12]; [23],7710
same,z-score,[17],-0.115 (inactive)
O=c1n(Cl)c(=O)n(Cl)c(=O)n1Cl,nuclear beta-catenin stimulation,[2]; at 10 µM,-0.9% (inactive)
same,nuclear beta-catenin stimulation,"[2]; stimulation, at 2 µM",-0.3%
same,insulin secretion stimulation,[3],1.5% (inactive)
same,viability decrease,[4],-15.4% (inactive)
same,tube area decrease,[5],16.7% (inactive)
same,GLP1 secretion stimulation,[6],0.8% (inactive)
same,inhibition of viability,[7],13.9% (inactive)
same,viability decrease (inhibition),[8],11.6% (inactive)
same,viability decrease (inhibition),[9],-0.1% (inactive)
same,red/green cell ratio (normalised),[10],0.94 (inactive)
same,normalised cell number,[10]; [19],1.07
same,normalised cell number,[10]; [20],1
same,fold change,[12]; stronger effect = lower value,0.97 (inactive)
same,fold change,[12]; [21],1.18
same,cell count,[12]; [22],8670
same,cell count,[12]; [23],8940
same,remaining NAD,[13],10 nM (inactive)
O=[N+]([O-])c1ccc([As](=O)(O)O)cc1,nuclear beta-catenin stimulation,[2]; at 10 µM,2.2% (inactive)
same,nuclear beta-catenin stimulation,"[2]; stimulation, at 2 µM",1%
same,insulin secretion stimulation,[3],-1.1% (inactive)
same,viability decrease,[4],-9.2% (inactive)
same,tube area decrease,[5],3.2% (inactive)
same,GLP1 secretion stimulation,[6],-5.4% (inactive)
same,inhibition of viability,[7],-30.4% (inactive)
same,viability decrease (inhibition),[8],101% (active)
same,viability decrease (inhibition),[9],-9.5% (inactive)
same,red/green cell ratio (normalised),[10],0.85 (inactive)
same,normalised cell number,[10]; [19],1.16
same,normalised cell number,[10]; [20],0.99
same,fold change,[12]; stronger effect = lower value,0.887 (inactive)
same,fold change,[12]; [21],1.5
same,cell count,[12]; [22],8880
same,cell count,[12]; [23],10000
same,remaining NAD,[13],10 nM (inactive)
